Measured values published in PubChem BioAssay (NCI).
The panel holds about 83,000 compounds, 20% with a hit somewhere; the sample as a whole holds those more often.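 Cell lines were cultured in 96-well plates, exposed to a single compound concentration, and assessed for percent growth 48 hours later.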 Unmarked numbers belong to inactive results. Activity calls are given as the source filed them. How the source made its calls: active means growth percent below 10; inactive means the rest.

Tests used:
Assay in all cases: NCI-60 one-dose screen, 48 h (100 = growth as untreated, 0 = no growth, -100 = all killed)
Settings in all cases: 10 µM unless noted
DU-145 prostate = system: DU-145 prostate
K-562 leukemia = system: K-562 leukemia
MALME-3M melanoma = system: MALME-3M melanoma
MDA-MB-231 breast = system: MDA-MB-231 breast
RXF 393 renal = system: RXF 393 renal
SF-268 CNS = system: SF-268 CNS
SF-295 CNS = system: SF-295 CNS
SF-539 CNS = system: SF-539 CNS
UACC-257 melanoma = system: UACC-257 melanoma
M14 melanoma = system: M14 melanoma
HCT-15 colon = system: HCT-15 colon
HT29 colon = system: HT29 colon
SNB-75 CNS = system: SNB-75 CNS
SNB-19 CNS = system: SNB-19 CNS
U251 CNS = system: U251 CNS
PC-3 prostate = system: PC-3 prostate
SK-MEL-5 melanoma = system: SK-MEL-5 melanoma
UACC-62 melanoma = system: UACC-62 melanoma
LOX IMVI melanoma = system: LOX IMVI melanoma
SK-MEL-28 melanoma = system: SK-MEL-28 melanoma

| SMILES | growth (DU-145 prostate) | growth (K-562 leukemia) | growth (MALME-3M melanoma) | growth (MDA-MB-231 breast) | growth (RXF 393 renal) | growth (SF-268 CNS) | growth (SF-295 CNS) | growth (SF-539 CNS) | growth (UACC-257 melanoma) | growth (M14 melanoma) | growth (HCT-15 colon) | growth (HT29 colon) | growth (SNB-75 CNS) | growth (SNB-19 CNS) | growth (U251 CNS) | growth (PC-3 prostate) | growth (SK-MEL-5 melanoma) | growth (UACC-62 melanoma) | growth (LOX IMVI melanoma) | growth (SK-MEL-28 melanoma) |
| --- | --- | --- | --- | --- | --- | --- | --- | --- | --- | --- | --- | --- | --- | --- | --- | --- | --- | --- | --- | --- |
| COc1ncc(-c2ccc3nccc(-c4ccnnc4)c3c2)cc1NS(=O)(=O)c1ccc(F)cc1F | 10.8% | 3.76% (active) | -34.2% (active) | 5.98% (active) | -58.5% (active) | 6.46% (active) | -27.3% (active) | -47.2% (active) | -36.2% (active) | -7.62% (active) | -15% (active) | -10.4% (active) | -29.8% (active) | -42.8% (active) | -62.3% (active) | -0.788% (active) | -95.8% (active) | -67.4% (active) | -42.8% (active) | -17.4% (active) |
| Cc1cn(-c2cc(NC(=O)c3ccc(C)c(Nc4nccc(-c5cnccn5)n4)c3)cc(C(F)(F)F)c2)cn1 | 82.2% | 4.39% (active) | 16.6% | 55.4% | 129% | 65.1% | 93.9% | 98.2% | 38.4% | 18.7% | 82% | 19.7% | 88.2% | 74.5% | 39.8% | 60.3% | 57.9% | 26.4% | 63.3% | 31.3% |
| COc1cc2nccc(Oc3ccc(NC(=O)C4(C(=O)Nc5ccc(F)cc5)CC4)cc3)c2cc1OC | 27.3% | 0.49% (active) | 0.11% (active) | 4.99% (active) | -25.5% (active) | 34% | -8.99% (active) | -10.2% (active) | -12.6% (active) | -11.6% (active) | 5.75% (active) | -19.1% (active) | -18.9% (active) | 29.9% | 25.1% | 20.8% | 3.39% (active) | -12.2% (active) | -71.2% (active) | 1.37% (active) |
| CC1(COc2ccc3c(c2)ncn3-c2ccc3cccc(N4CCC(N)CC4)c3n2)COC1 | 15.9% | 0.523% (active) | 20.8% | 4.69% (active) | -58.6% (active) | 9.66% (active) | 59.8% | -82.3% (active) | -50.3% (active) | 2.82% (active) | 10.5% | 0% (active) | 14.4% | 7.04% (active) | -36.4% (active) | 30.2% | -13.8% (active) | 99.3% | -57.2% (active) | 15.2% |
| CN1C/C=C\CCOc2cccc(c2)-c2ccnc(n2)Nc2cccc(c2)C1 | 5.04% (active) | -18.5% (active) | -79.4% (active) | -38.6% (active) | -86.1% (active) | -50.8% (active) | -86.3% (active) | -91.8% (active) | -73.7% (active) | -78.4% (active) | -16.9% (active) | -16.8% (active) | -98.6% (active) | 0.69% (active) | -52.9% (active) | -41.9% (active) | -95.1% (active) | -62.7% (active) | -79.4% (active) | -76% (active) |
| CO[C@H]1C[C@@H]2CC[C@@H](C)[C@@](O)(O2)C(=O)C(=O)N2CCCC[C@H]2C(=O)O[C@H]([C@H](C)C[C@@H]2CC[C@@H](O)[C@H](OC)C2)CC(=O)[C@H](C)/C=C(\C)[C@@H](O)[C@@H](OC)C(=O)[C@H](C)C[C@H](C)\C=C/C=C/C=C/1C | 42.1% | 24.4% | 35.1% | 49.6% | -4.23% (active) | 39.3% | 22.4% | 27.4% | 53% | 50.3% | 30.2% | 18.7% | 11% | 39.4% | 23.4% | 32.6% | 14.2% | 39.2% | 26.7% | 38.8% |
| CCCCCCCCCNCCCCCCCCC | 76.5% | 5.9% (active) | 18.4% | 66.3% | 50.5% | 79.8% | 66.6% | 56.7% | 67.2% | -48.6% (active) | 32.4% | 0.373% (active) | 67.2% | 82.2% | 49% | 59.4% | 54.1% | 83.2% | 41.9% | 43.5% |
| CO[C@H](C(=O)N[C@@H](CCCCNC(=O)OCc1ccccc1)C(=O)OC(C)(C)C)[C@@H]1Cc2cc3cc(OC4CC(OC5CC(O)C(O)C(C)O5)C(O)C(C)O4)c(C)c(O)c3c(O)c2C(=O)[C@H]1OC1CC(OC2CC(OC3CC(C)(O)C(O)C(C)O3)C(O)C(C)O2)C(O)C(C)O1 (stereo not given in full) | 26.5% | 5.35% (active) | -69.4% (active) | -71.8% (active) | -85.9% (active) | -61.5% (active) | -89.5% (active) | -32% (active) | -5.47% (active) | -69.8% (active) | 26.6% | 2.05% (active) | -94.3% (active) | -51.6% (active) | -82.3% (active) | 3.14% (active) | -97.7% (active) | -62.7% (active) | -62.8% (active) | -55.7% (active) |
| CC[C@H](CO)Nc1nc(NCc2ccccc2)c2ncn(C(C)C)c2n1 | 53.9% | 58.5% | 87.4% | 75.6% | -22.3% (active) | 70.9% | 59.8% | 57.2% | 91.6% | 71.8% | 53.4% | 54% | 57.4% | 67.9% | 62.5% | 70.8% | 66.5% | 46.8% | 51.1% | 55.5% |
| Cc1nc(-c2cn3c(n2)-c2ccc(-c4cnn(C(C)(C)C(N)=O)c4)cc2OCC3)n(C(C)C)n1 | 28.7% | 51% | 11.1% | 31.8% | -28.1% (active) | 33.1% | 3.66% (active) | -19.5% (active) | 20.2% | 40.5% | 30.8% | 10.5% | -5.53% (active) | 30.8% | 23.5% | 23.5% | 8.62% (active) | -22.6% (active) | 11.6% | 9.16% (active) |
| O=C(NOCCO)c1cc(CN2OCCCC2=O)c(F)c(F)c1Nc1ccc(I)cc1F | 56.7% | 31.2% | -2.48% (active) | 32.2% | 24.9% | 67.5% | 71.6% | 55.4% | -13.2% (active) | 9.12% (active) | 50.6% | 8.15% (active) | 71.5% | 51.8% | 40.6% | 99.3% | 45.7% | 4% (active) | 19.4% | 3.09% (active) |
| Cn1ccnc1C(=O)/C=C/c1ccc(CC(=O)Nc2ccc(C(F)(F)F)cc2)cc1 | 7.72% (active) | 6.29% (active) | 77.5% | 8.95% (active) | -1.43% (active) | 16.4% | 7.9% (active) | -36.8% (active) | 77.9% | 21.3% | -18.7% (active) | -2.78% (active) | 0.358% (active) | 4.97% (active) | -20% (active) | 13.8% | 56.9% | 27.9% | -49.4% (active) | 77.8% |
| Cc1c(N)ccc(-c2ccc(N)c(C)c2S(=O)(=O)O)c1S(=O)(=O)O | 111% | 101% | 127% | 109% | 118% | 109% | 117% | 126% | 115% | 108% | 111% | 111% | 101% | 112% | 106% | 98.4% | 110% | 105% | 98.6% | 115% |
| Cc1c(Cn2c(C)nc3c(C(=O)O)cc(N4CCOCC4)cc32)cccc1C(F)(F)F | 108% | 87.4% | 91.8% | 110% | 27.3% | 88.6% | 75.1% | 113% | 79% | 89% | 44.5% | 69.5% | 61.3% | 118% | 104% | 68.2% | 104% | 65.5% | 101% | 80.9% |
| O=C(O)C1(Cc2cccc(Nc3nccs3)n2)CCC(Oc2cccc(Cl)c2F)CC1 (stereo not given) | 70.2% | 33.9% | 77.5% | 77.5% | 82.1% | 61.6% | 71.5% | 89.2% | 49.6% | 58% | 70.7% | 62.8% | 95.5% | 75.4% | 60.8% | 71.3% | 70.3% | 61.8% | 74.6% | 88.4% |
